Out of some 5,500 compounds screened, about 2,000 (36%) were called active. Another 18% or so got no clear call; they are omitted. No stated cut-off is given here; in the data, active means normalized growth mostly below about 0.91 (no sharp cut-off); inconclusive means no clear call, values can overlap the other calls; inactive means mostly above about 0.92. The list shows a part of the results.
Assay: chemical genetic growth profiling, strain panel (AID 1159580);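 further: tested at 20 µM; growth read once vehicle control cultures reached saturation at 30 °C; 1 = growth at the plate median or of vehicle wells; lower values mean less growth of the strain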
Conditions: S. cerevisiae deletion strains, growth OD

Measured: normalized growth

CC(=O)Nc1cccc(O)c1
inactive: locus YAL013W, strain DEP1, active compounds read low 1 | locus YAL021C, strain ccr4, active compounds read low 1.01 | locus YAL026C, strain drs2, active compounds read low 1.03 | locus YAL030W, strain snc1, active compounds read low 1.01 | locus YBL061C, strain skt5, active compounds read low 1.01 | locus YBR009C, strain hhf1, active compounds read low 0.984 | locus YBR021W, strain FUR4, active compounds read low 1.01 | locus YBR023C, strain chs3, active compounds read low 1.03 | locus YBR171W, strain sec66, active compounds read low 1.02 | locus YBR229C, strain ROT2, active compounds read low 1.01 | locus YBR231C, strain swc5, active compounds read low 1 | locus YBR279W, strain paf1, active compounds read low 1.02 | locus YCL011C, strain gbp2, active compounds read low 1.04 | locus YCL016C, strain dcc1, active compounds read low 1.05 | locus YCL029C, strain bik1, active compounds read low 0.993 | locus YCL061C, strain MRC1, active compounds read low 1.01 | locus YCL069W, strain vba3, active compounds read low 1.01 | locus YCR088W, strain abp1, active compounds read low 1.02 | locus YDL005C, strain med2, active compounds read low 1.02 | locus YDL035C, strain GPR1, active compounds read low 0.992 | locus YDL040C, strain nat1, active compounds read low 0.999 | locus YDL074C, strain BRE1, active compounds read low 1.02 | locus YDL101C, strain DUN1, active compounds read low 1.02 | locus YDL134C, strain PPH21, active compounds read low 0.983 | locus YDL185W, strain tfp1, active compounds read low 0.993 | locus YDL192W, strain arf1, active compounds read low 1.01 | locus YDR001C, strain nth1, active compounds read low 1.01 | locus YDR069C, strain doa4, active compounds read low 1.03 | locus YDR101C, strain arx1, active compounds read low 0.989 | locus YDR137W, strain rgp1, active compounds read low 1.03 | locus YDR150W, strain NUM1, active compounds read low 0.998 | locus YDR159W, strain sac3, active compounds read low 0.954 | locus YDR162C, strain NBP2, active compounds read low 0.999 | locus YDR195W, strain ref2 0.986 | locus YDR297W, strain sur2, active compounds read low 0.998 | locus YDR318W, strain mcm21, active compounds read low 1.01 | locus YDR334W, strain swr1, active compounds read low 1.02 | locus YDR335W, strain msn5, active compounds read low 1.01 | locus YDR388W, active compounds read low 0.998 | locus YDR392W, strain spt3, active compounds read low 0.99 | locus YDR502C, strain sam2, active compounds read low 0.986 | locus YEL003W, strain gim4, active compounds read low 1 | locus YEL037C, strain rad23, active compounds read low 1 | locus YEL061C, strain CIN8 (second series), active compounds read low 1 | locus YEL061C, strain CIN8, active compounds read low 1.01 | locus YER015W, strain faa2, active compounds read low 1.02 | locus YER016W, strain bim1, active compounds read low 1.03 | locus YER110C, active compounds read low 1 | locus YER111C, strain swi4, active compounds read low 1.01 | locus YER155C, strain BEM2 (second series), active compounds read low 0.999 | locus YER155C, strain BEM2, active compounds read low 1.01 | locus YER167W, strain BCK2, active compounds read low 1 | locus YFR010W, strain ubp6, active compounds read low 0.994 | locus YGL078C, strain dbp3, active compounds read low 0.994 | locus YGL086W, strain mad1, active compounds read low 0.99 | locus YGL167C, strain pmr1, active compounds read low 1.01 | locus YGL173C, strain kem1, active compounds read low 0.987 | locus YGL227W, strain vid30, active compounds read low 1.02 | locus YGL240W, strain doc1, active compounds read low 0.977 | locus YGL248W, strain PDE1, active compounds read low 1.02 | locus YGL253W, strain hxk2, active compounds read low 1.04 | locus YGR078C, strain PAC10, active compounds read low 1.01 | locus YGR135W, strain pre9, active compounds read low 1.02 | locus YGR252W, strain gcn5, active compounds read low 1 | locus YHR013C, strain ard1, active compounds read low 1.04 | locus YHR027C, strain rpn1, active compounds read low 1.01 | locus YHR030C, strain SLT2, active compounds read low 1 | locus YHR079C, strain IRE1 (second series), active compounds read low 0.997 | locus YHR094C, strain hxt1, active compounds read low 0.997 | locus YHR129C, strain ARP1, active compounds read low 1.01 | locus YHR142W, strain chs7, active compounds read low 1.04 | locus YHR200W, strain rpn10, active compounds read low 0.996 | locus YIL066C, strain RNR3, active compounds read low 1 | locus YIL073C, strain SPO22, active compounds read low 1.02 | locus YIL125W, strain kgd1, active compounds read low 0.994 | locus YIR030C, strain dcg1, active compounds read low 0.991 | locus YJL092W, strain hpr5, active compounds read low 1.01 | locus YJL095W, strain BCK1 (second series), active compounds read low 1.03 | locus YJL095W, strain BCK1, active compounds read low 1.03 | locus YJL115W, strain asf1, active compounds read low 1.02 | locus YJL129C, strain trk1, active compounds read low 1.04 | locus YJL134W, strain LCB3, active compounds read low 1.02 | locus YJL154C, strain vps35, active compounds read low 1.01 | locus YJL164C, strain tpk1, active compounds read low 1.03 | locus YJL166W, strain qcr8, active compounds read low 0.982 | locus YJL168C, strain set2, active compounds read low 1.02 | locus YJL187C, strain SWE1 (second series), active compounds read low 1.02

— PubChem BioAssay AID1159580 (chemical genetic matrix, 2015)
